Compounds without any hit were thinned out: in the full panel of roughly 83,000, 20% have a hit.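 Interpretation: 100, growth as untreated; towards 0, rising growth inhibition; 0, no net growth; 0 to -100, cell death. Compounds scoring below 10 were considered active.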 Values without a mark were called inactive. Activity calls are given as the source filed them.

In the experiment the test system is SK-OV-3 ovarian. In words: NCI-60 one-dose screen, 48 h (100 = growth as untreated, 0 = no growth, -100 = all killed). As to conditions: 10 µM unless noted. The protocol:
Growth inhibition of the SK-OV-3 human tumor cell line is measured as a screen for anti-cancer activity. Cells are grown in 96 well plates and exposed to the test compound for 48 hours. Compounds are tested at a single concentration, which is 10^-5 M for most compounds. The reported endpoint is percent growth (GI% or GIPRCNT), where numbers from 0 - 100% represent growth inhibition, and numbers from -100% - 0 represent cell death. For example, a value of 40 represents 60% growth inhibition. A value of 0 means no net growth occurred over the course of the experiment. A value of -40 indicates 40% of cells at the beginning of the experiment died by the end of the experiment. A value of -100 means all cells are dead at the end of the experiment.
NCI-60 Human Tumor Cell Lines Screen was performed using the standard one-dose NCI protocol, which is described in more detail at https://dtp.cancer.gov/discovery_development/nci-60/default.htm.
Compounds with GIPRCNT values below 10 were considered active. Activity score was based on GIPRCNT using the following formula: […]
Score is 0 for GIPRCNT values of 100 or above, 50 for GIPRCNT values of 0, and 100 for GIPRCNT values of -100.
With `CN(C)CCN1C(=O)c2cccc3c(N)ccc(c23)C1=O`, the growth was 32.2%.
Consider `CN1CCN(c2nc(NCCCCNc3ccnc4cc(Cl)ccc34)c3ccccc3n2)CC1`, for which the growth was 104%.
On to `CS(=O)(=O)c1ccc(-n2nc(-c3ccc(Br)cc3)c3ccccc3c2=O)cc1`, for which the growth was 94.3%.
In the case of `CC(C)C1=C[C@@]23CC[C@@H]4[C@](C)(CCC[C@@]4(C)C(=O)N4CCCNCC4)[C@H]2C[C@@H]1[C@H]1C(=O)CCC(=O)[C@H]13` it was 107%; in that of `c1ccc(-c2c(-c3ccccc3)[n+](Cc3ccc4ccccc4c3)c(-c3ccc(-c4nc5ccccc5s4)cc3)n2Cc2ccc3ccccc3c2)cc1`, -97.4% (active).
In the case of `COc1cc(-c2nc3ccccc3[nH]2)ccc1OCC(=O)N=Nc1c(O)[nH]c2ccc(Cl)cc12` it was -13.3% (active); in that of `COc1ccc(-c2nc3ccc(-c4nc5ccc(N6CCN(c7ccncc7)CC6)cc5[nH]4)cc3[nH]2)cc1OC`, 73.6%; in that of `OCC(O)c1nc2ccc3[nH]ncc3c2c2c1CCCC2` (stereo not given), 40.9%.
With `O=C(COc1ccc(/C=C2\COc3ccccc3C2=O)cc1)Nc1nccs1`, the growth was 127%.
For `Cc1c(/C=C/[N+](=O)[O-])ccc2c1[nH]c1ccccc12`, the growth is 114%.
Take `CN1CCN(c2ccc3nc(-c4ccc(OCCCCN5CCN(CCCCN6C(=O)c7cccc8cccc(c78)C6=O)CC5)cc4)[nH]c3c2)CC1`: the growth was 89.3%.
As for `CCOc1ccc(-n2nc(C(=O)Nc3cc(OC)c(OC)c(OC)c3)nc2-c2cc(OC)c(OC)c(OC)c2)cc1`, the growth is 99.7%.
Take `CC1=C(O)C(=O)C(C(C#N)(C#N)C(C#N)C#N)C1` (stereo not given): the growth is 99%.
In the case of `CCCOc1cc2ccccc2cc1C(=O)Nc1nc(N)c2c(ccc3nccc32)[nH]1`, the growth is -77.2% (active).
Consider `COc1ccc2c(c1)O/C(=C\c1cccc(OCC(=O)Nc3nc4c(s3)CCCC4)c1)C2=O`, for which the growth is 90.9%.
`Cn1cc(C(=O)c2nc(-c3c[nH]c4ccc(Br)cc34)no2)c2cc(F)ccc21`: the growth was 87.9%.
Regarding `O=[N+]([O-])c1ccc(Nc2nc(NCCN3CCOCC3)ncc2[N+](=O)[O-])cc1`, the growth is 93.4%.
With `COc1ccc(-c2cc(-c3ccc(Nc4ccnc5cc(Cl)ccc45)cc3)nc(N3CCOCC3)n2)cc1`, the growth is 101%.
As for `COc1cc(-c2nc3ccccc3[nH]2)ccc1OCc1nnc(-c2ccc(CC(C)C)cc2)o1`, the growth is 99.1%.
With `FC(F)(F)c1[nH]ncc1-c1nc2ccc3n[nH]c(C#Cc4cccnc4)c3c2c2c1CCCC2` the figure was 27.8%; with `CCOc1ccc(-n2nc(C(=O)Nc3ccccc3)nc2-c2cc(OC)c(OC)c(OC)c2)cc1`, 51%; with `Nc1n[nH]c2ccc([C@@H]3Nc4cc5c(cc4[C@H]4C6CCC(C6)[C@@H]34)C(=O)NC5)cc12` (stereo not given in full), 42.1%.
With `C=CC(=O)Nc1cccc(-c2nc(SC)nc(Nc3cccc(OC)c3)c2C#N)c1` the figure was 73.5%.
With `CCCn1c(=O)[nH]c(N)c([C@H]2c3ccccc3Oc3[nH]c(=O)n(CCC)c(=O)c32)c1=O` the figure was 104%; with `O=c1oc2c(C(F)(F)F)cccc2cc1-c1csc(Nc2ccc(OCCF)cc2)n1`, 15.1%; with `Cc1nc2c3c(-c4ccccc4)c(-c4ccccc4)oc3ncn2n1`, 93%.
In the case of `CCOC(=O)c1csc(NC(=O)COc2cccc(/C=C3\CSc4ccccc4C3=O)c2)n1`, the growth is 35%.
With `CCc1nnc(CNc2ccc(Cl)cc2)o1` the figure was 88.5%; with `COc1ccc(S(=O)(=O)N2CC3(COC3)C2)cc1NC(=O)c1[nH]c(C)c2c1CCCCC2=O`, 39.8%.
As for `CN1CCN=C1c1ccc(NC(=O)c2ccc(C(=O)Nc3ccc(C4=NCCN4C)cc3)cc2)cc1`, the growth was 96.5%.
For the compound `C=C1C(=O)O[C@H]2[C@H]1CC/C(C=Nc1ccc(C(F)(F)F)cc1N)=C\CC[C@@]1(C)O[C@@H]21`, the growth is 65.4%.
On to `NC(=NC1C2CC3CC(C2)CC1C3)Nc1ccc(I)cc1` (stereo not given), for which the growth is 77.6%.
For the compound `COc1ccc2nc(NC(=O)CSc3nnc4n3S(=O)(=O)c3ccccc3N4c3ccccc3)sc2c1`, the growth was 100%.
Turning to `C=C(C)C1CC(O)C2(C)CCCC3C2C1CC(C)C3(C)CC/C(C)=C/C(O)C1CCC(=O)c2c(OC)cc(OC)cc21` (stereo not given), the growth was 51%.
Take `CC1=CC(C)(C)Nc2ccc(Cc3ccc4c(c3)C(C)=CC(C)(C)N4)cc21`: the growth is 105%.
In the case of `CON1C(=O)CC[C@]2(C)[C@H]3CC[C@@H]4C([C@@]5(C)CCC(=O)O5)CC[C@@]4(C)[C@]3(C)CC[C@H]2C1(C)C` (stereo not given in full) it was 104%; in that of `CC[N+](CC)=c1sc2c(s1)C(c1ccc(Cl)cc1)Oc1ccc(Cl)cc1-2` (stereo not given), -6.15% (active); in that of `CCOC(=O)c1sc2nc(-c3cccc(OC)c3)nc(N3CCOCC3)c2c1C`, 102%.
`O=C1c2c(O)cc(O)cc2-c2c(-c3ccc(O)cc3)oc3cc(O)cc1c23`: the growth is 15.7%.
`Brc1ccc(-c2csc(Nc3ccccn3)n2)cc1`: the growth was 82.7%.

The values above are taken from PubChem BioAssay (NCI).
